PubChem BioAssay (NCI)
About 83,000 compounds went through this panel and 20% of them were active in at least one assay; those are over-represented in the sample as a whole.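 Single-concentration screen, 48 h exposure, 96-well plates. Endpoint: percent growth. Below 10 = active.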 Active and inactive are the calls of the source.

Key:
Experiment in all cases: NCI-60 one-dose screen, 48 h (100 = growth as untreated, 0 = no growth, -100 = all killed)
Conditions in all cases: 10 µM unless noted
NCI-H23 lung = system: NCI-H23 lung
NCI-H226 lung = system: NCI-H226 lung
NCI-H322M lung = system: NCI-H322M lung
HOP-62 NSCLC = system: HOP-62 NSCLC
NCI-H460 lung = system: NCI-H460 lung
HOP-92 NSCLC = system: HOP-92 NSCLC
NCI-H522 lung = system: NCI-H522 lung
A549/ATCC NSCLC = system: A549/ATCC NSCLC
786-0 renal = system: 786-0 renal
COLO 205 colon = system: COLO 205 colon

Measured: growth

Cc1c(O)cc(-c2cnc(N/N=C\c3ccc(Cl)cc3)s2)c(O)c1C
inactive: NCI-H23 lung 91.5% | NCI-H226 lung 87.2% | NCI-H322M lung 96.9% | HOP-62 NSCLC 98.6% | NCI-H460 lung 100% | HOP-92 NSCLC 81.1% | NCI-H522 lung 65.1% | A549/ATCC NSCLC 85.1% | 786-0 renal 110% | COLO 205 colon 106%

CCCCCCCCCCCCCCCCCCOc1ccccc1CC(=O)OCCC[N+](C)(C)C
inactive: NCI-H23 lung 46.4% | NCI-H226 lung 78% | NCI-H322M lung 84.3% | HOP-62 NSCLC 67.1% | NCI-H460 lung 80.1% | HOP-92 NSCLC 39.6% | NCI-H522 lung 36.3% | A549/ATCC NSCLC 54.2% | 786-0 renal 50.7% | COLO 205 colon 16.7%

CCN(CC)CCn1nc2c3c(cccc3c1=O)-c1ccccc1-2
inactive: NCI-H23 lung 23.7% | NCI-H322M lung 30.6% | HOP-62 NSCLC 11.1% | NCI-H522 lung 10.8% | 786-0 renal 33.3% | COLO 205 colon 15.8%
active: NCI-H226 lung -39.9% | NCI-H460 lung 3.42% | HOP-92 NSCLC -6.84% | A549/ATCC NSCLC 1.36%

O=c1[nH]ccc2nc(N3CCC(O)CC3)nc(Nc3ccc(N4CCOCC4)cc3)c12
active: HOP-92 NSCLC 2.14% | COLO 205 colon -1.79%
inactive: NCI-H23 lung 58.2% | NCI-H226 lung 45.7% | NCI-H322M lung 83.7% | HOP-62 NSCLC 97.2% | NCI-H460 lung 36.2% | NCI-H522 lung 75.1% | A549/ATCC NSCLC 29.8% | 786-0 renal 77.2%

CN(C)CCC=C1c2ccccc2C(C)(C)c2ccccc21
inactive: NCI-H23 lung 65.8% | NCI-H226 lung 122% | NCI-H322M lung 99.1% | HOP-62 NSCLC 64.5% | NCI-H460 lung 85.6% | HOP-92 NSCLC 36.7% | NCI-H522 lung 76.5% | A549/ATCC NSCLC 88.9% | 786-0 renal 67.4% | COLO 205 colon 68.7%

CC(=O)OC[C@H]1OC(Sc2sc(C(=O)c3ccc(Br)cc3)c(N)c2-c2nc3ccccc3s2)[C@H](OC(C)=O)[C@@H](OC(C)=O)[C@@H]1OC(C)=O (stereo not given in full)
inactive: NCI-H23 lung 23.8% | NCI-H226 lung 28.1% | NCI-H322M lung 83.5% | HOP-62 NSCLC 63.8% | NCI-H460 lung 44.3% | HOP-92 NSCLC 81.7% | NCI-H522 lung 63.8% | A549/ATCC NSCLC 71.5% | 786-0 renal 62.7% | COLO 205 colon 85%

CN(c1ccccc1)c1ccc2c(c1)OCCC21CC1Nc1cnccc1C(=O)O (stereo not given)
inactive: NCI-H23 lung 95.4% | NCI-H226 lung 63.9% | NCI-H322M lung 87.5% | HOP-62 NSCLC 63.2% | NCI-H460 lung 45.7% | HOP-92 NSCLC 101% | NCI-H522 lung 63.7% | A549/ATCC NSCLC 83.4% | 786-0 renal 72.9% | COLO 205 colon 68.6%

C=C(C)[C@@H]1CC[C@]2(C)[C@H](CC=C3[C@@H]4CC(C)(C)CC[C@]4(C(N)=O)CC[C@]32C)[C@@]1(C)CCC#N
active: NCI-H522 lung 7.77% | COLO 205 colon -12.1%
inactive: NCI-H23 lung 27.9% | NCI-H226 lung 49.7% | NCI-H322M lung 72.1% | HOP-62 NSCLC 56.7% | NCI-H460 lung 12.8% | HOP-92 NSCLC 32% | A549/ATCC NSCLC 17.6% | 786-0 renal 26.1%

CC(=O)[C@@H]1CC[C@]2(COS(=O)(=O)c3ccc(C)cc3)CC[C@]3(C)[C@H](CC[C@@H]4[C@@]5(C)CCCNC(C)(C)[C@@H]5CC[C@]43C)[C@@H]12
inactive: NCI-H23 lung 78.6% | NCI-H226 lung 86% | NCI-H322M lung 93.7% | HOP-62 NSCLC 87.1% | NCI-H460 lung 41.8% | HOP-92 NSCLC 57.6% | NCI-H522 lung 89.8% | A549/ATCC NSCLC 70.5% | 786-0 renal 89.5%
active: COLO 205 colon -62.4%

COc1ccc(N=Nc2ccc(O)c(=O)cc2)cc1
active: NCI-H23 lung 2.37% | NCI-H226 lung 4.29% | NCI-H460 lung 2.64% | NCI-H522 lung 0.606% | A549/ATCC NSCLC 5.6%
inactive: NCI-H322M lung 25.2% | HOP-62 NSCLC 19.1% | HOP-92 NSCLC 19.4% | 786-0 renal 19.5% | COLO 205 colon 26.3%

CN(C)c1ccc(-c2ccc3[nH]c(=O)nc(-c4ccccc4)c3c2)cn1
inactive: NCI-H23 lung 62.1% | NCI-H226 lung 66.6% | NCI-H322M lung 77.5% | HOP-62 NSCLC 63% | NCI-H460 lung 18.3% | HOP-92 NSCLC 59.1% | NCI-H522 lung 19.2% | A549/ATCC NSCLC 58.3% | 786-0 renal 44.5% | COLO 205 colon 37.1%

O=C(c1ccccc1)c1c(/C=C/c2ccc(Cl)cc2)nc2ccccc2c1/C=C/c1cccs1
inactive: NCI-H23 lung 102% | NCI-H226 lung 92.4% | NCI-H322M lung 89.4% | HOP-62 NSCLC 106% | NCI-H460 lung 107% | HOP-92 NSCLC 87.3% | NCI-H522 lung 88.6% | A549/ATCC NSCLC 92.9% | 786-0 renal 94.9% | COLO 205 colon 103%

CCCCn1c(=O)c2c(nc(NCCc3ccc(O)c(O)c3)n2CCC)n(CCCC)c1=O
active: NCI-H522 lung -0.778%
inactive: NCI-H23 lung 87.1% | NCI-H226 lung 87.7% | NCI-H322M lung 94.2% | HOP-62 NSCLC 96.8% | NCI-H460 lung 92.9% | HOP-92 NSCLC 69.8% | A549/ATCC NSCLC 76.9% | 786-0 renal 81.3% | COLO 205 colon 70.3%

N#C/C(=C/C=C/c1cccc(Cl)c1)S(=O)c1ccccc1 (stereo not given)
active: NCI-H23 lung -43.6% | NCI-H226 lung -33% | NCI-H322M lung -44.9% | HOP-62 NSCLC -17.4% | NCI-H460 lung -22.1% | HOP-92 NSCLC -60.9% | NCI-H522 lung -89.2% | A549/ATCC NSCLC 1.83% | 786-0 renal -88.7% | COLO 205 colon -63.1%

CC1OC(O[C@H]2/C=C/C=C/C=C/C=C/C=C/C=C/C=C/[C@H](C)[C@@H](O)[C@@H](C)[C@H](C)OC(=O)CC(O)CC(O)CCC(O)C(O)CC(O)C[C@]3(O)C[C@H](O)C(C(=O)O)C(C2)O3)C(O)[C@H](N)C1O (stereo not given in full)
active: NCI-H23 lung -29.7% | NCI-H226 lung -9.69% | HOP-62 NSCLC -82.5% | NCI-H460 lung -55.5% | A549/ATCC NSCLC -89.9% | 786-0 renal -80%
inactive: NCI-H322M lung 20% | HOP-92 NSCLC 18.6% | NCI-H522 lung 16.2% | COLO 205 colon 38.5%

C=C1C(=O)O[C@H]2[C@H]1CC/C(COC(=O)C(=O)c1c[nH]c3ccc(OC)cc13)=C\CC[C@@]1(C)O[C@@H]21
active: NCI-H23 lung -28.1% | NCI-H226 lung -68.3% | NCI-H322M lung -70.5% | HOP-62 NSCLC -71.3% | NCI-H460 lung -53.9% | HOP-92 NSCLC -77.2% | NCI-H522 lung -61.3% | A549/ATCC NSCLC -62.7% | 786-0 renal -91% | COLO 205 colon -68.6%

CCCCCCCC/C=C\CCCCCCCCOc1ccccc1CC(=O)NCC[N+](C)(C)C
inactive: NCI-H23 lung 65.5% | NCI-H226 lung 52.3% | NCI-H322M lung 96.6% | HOP-62 NSCLC 37% | NCI-H460 lung 23.8% | HOP-92 NSCLC 61.3% | NCI-H522 lung 51.1% | A549/ATCC NSCLC 71.4% | 786-0 renal 50.5%
active: COLO 205 colon -7.71%

COc1ccccc1N1C(=O)/C(=C/C2=Cc3ccccc3OC2)SC1=S
inactive: NCI-H23 lung 97.6% | NCI-H226 lung 103% | NCI-H322M lung 92.6% | HOP-62 NSCLC 91.7% | NCI-H460 lung 102% | HOP-92 NSCLC 97.7% | NCI-H522 lung 90% | A549/ATCC NSCLC 95.7% | 786-0 renal 101% | COLO 205 colon 109%

CC(=O)N1C(=S)NC(=O)C1Cn1c(-c2ccccc2)nc2ccccc21 (stereo not given)
inactive: NCI-H23 lung 95.2% | NCI-H226 lung 93.6% | NCI-H322M lung 96.8% | HOP-62 NSCLC 92.1% | NCI-H460 lung 105% | HOP-92 NSCLC 97.5% | NCI-H522 lung 86.9% | A549/ATCC NSCLC 102% | 786-0 renal 102% | COLO 205 colon 108%

CC(CN1CCCCC1)C(=O)c1ccccc1 (stereo not given)
inactive: NCI-H23 lung 101% | NCI-H226 lung 103% | NCI-H322M lung 102% | HOP-62 NSCLC 103% | NCI-H460 lung 105% | HOP-92 NSCLC 79% | A549/ATCC NSCLC 98% | 786-0 renal 105% | COLO 205 colon 108%
active: NCI-H522 lung -57.1%

CC(=O)O[C@]1(C(C)=O)CCC2C3C[C@H](C)C4=CC(=O)CC[C@]4(C)C3CC[C@@]21C (stereo not given in full)
inactive: NCI-H23 lung 96.2% | NCI-H226 lung 73.6% | NCI-H322M lung 95.7% | HOP-62 NSCLC 94.6% | NCI-H460 lung 103% | HOP-92 NSCLC 89.9% | NCI-H522 lung 74.8% | A549/ATCC NSCLC 73.3% | 786-0 renal 97.4% | COLO 205 colon 104%

CC1(C)CC(=O)C2=C(C1)N(c1ccc(OC(F)(F)F)cc1)C(N)=C(C#N)C2c1ccc(Cl)cc1 (stereo not given)
inactive: NCI-H23 lung 85.6% | NCI-H226 lung 90.7% | NCI-H322M lung 91.3% | HOP-62 NSCLC 72.7% | NCI-H460 lung 93.7% | HOP-92 NSCLC 58.5% | NCI-H522 lung 63.1% | A549/ATCC NSCLC 76.3% | 786-0 renal 78.6% | COLO 205 colon 96.6%

CC1(c2ccccc2)NC(=O)N(NC(=O)CSc2nc(-c3cccs3)nc3ccccc23)C1=O (stereo not given)
inactive: NCI-H23 lung 89.7% | NCI-H226 lung 91.1% | NCI-H322M lung 98% | HOP-62 NSCLC 88.7% | NCI-H460 lung 107% | HOP-92 NSCLC 77.4% | NCI-H522 lung 82.3% | A549/ATCC NSCLC 79.1% | 786-0 renal 94.1% | COLO 205 colon 124%

COc1ccc(C2c3ccc4ccccc4c3Oc3nc(C)[nH]c(=O)c32)cc1 (stereo not given)
inactive: NCI-H23 lung 92% | NCI-H226 lung 92.4% | NCI-H322M lung 101% | HOP-62 NSCLC 89% | NCI-H460 lung 99.4% | HOP-92 NSCLC 91% | NCI-H522 lung 77% | A549/ATCC NSCLC 109% | 786-0 renal 107% | COLO 205 colon 110%

CCCCC1CCCCN1C(=O)OCC (stereo not given)
inactive: NCI-H23 lung 102% | NCI-H226 lung 121% | NCI-H322M lung 101% | HOP-62 NSCLC 103% | NCI-H460 lung 107% | HOP-92 NSCLC 88.5% | NCI-H522 lung 94.1% | A549/ATCC NSCLC 95.1% | 786-0 renal 93% | COLO 205 colon 102%

Cc1cc(Cl)ccc1Nc1nc(C(F)(F)F)ccc1C(=O)N/N=C/c1ccc(N(C)C)cc1
active: NCI-H522 lung 7.24%
inactive: NCI-H23 lung 30.5% | NCI-H226 lung 51.1% | NCI-H322M lung 25.7% | HOP-62 NSCLC 24% | NCI-H460 lung 20.3% | HOP-92 NSCLC 18.7% | A549/ATCC NSCLC 18.2% | 786-0 renal 16.8% | COLO 205 colon 14.9%
